# PubChem BioAssay
# The source made the active and inactive calls.
# Key:
# Albumin (Bos taurus) = Albumin (Bos taurus) (UniProt P02769); experiment: compounds binding labelled BSA control protein – biochemical, small-molecule microarray, Alexa647 label, 635/667 nm fluorescence, artefact control for SMM control protein annotation, profiling panel (AID 1118); details: BSA-A647 binding, fluorescence 635 nm, higher = more signal;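 further: score merges 667 nm emission intensity and signal-to-noise per printed compound spot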
# Sequence of Albumin (Bos taurus) (P02769 whole entry, looked up): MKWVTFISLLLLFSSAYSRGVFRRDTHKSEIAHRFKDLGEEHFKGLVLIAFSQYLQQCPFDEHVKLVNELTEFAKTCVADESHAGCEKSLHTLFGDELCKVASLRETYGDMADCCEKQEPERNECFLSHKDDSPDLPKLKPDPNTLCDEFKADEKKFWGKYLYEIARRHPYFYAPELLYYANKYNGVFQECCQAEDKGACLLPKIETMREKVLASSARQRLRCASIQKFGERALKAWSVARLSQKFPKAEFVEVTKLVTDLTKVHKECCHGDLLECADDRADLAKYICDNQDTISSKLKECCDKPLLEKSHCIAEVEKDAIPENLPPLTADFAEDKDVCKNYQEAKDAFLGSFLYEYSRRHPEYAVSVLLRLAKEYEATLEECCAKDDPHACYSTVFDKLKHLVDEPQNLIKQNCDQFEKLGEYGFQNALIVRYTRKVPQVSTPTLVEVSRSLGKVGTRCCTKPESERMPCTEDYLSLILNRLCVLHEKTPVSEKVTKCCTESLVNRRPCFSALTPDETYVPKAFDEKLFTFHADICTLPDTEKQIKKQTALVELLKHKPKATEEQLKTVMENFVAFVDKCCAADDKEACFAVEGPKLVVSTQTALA
# [1] = probe aXIP binding to arrayed compounds – biochemical, NeuroSMM set, 635/667 nm fluorescence, primary screen (AID 1119); details: small-molecule microarray, higher = more signal, called active from +8 up or from −8 down;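 further: probe is the protein aXip251-270 applied at 1 µg/mL to compound-printed slides; binding of probe to printed compounds measured as 667 nm fluorescence plus signal to noise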
# [2] = probe aNOTCH3 binding on compound microarray – biochemical, small-molecule microarray, 635/667 nm fluorescence, primary screen (AID 1120); details: higher = more signal;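 further: probe is a biotin-tagged antibody raised against NOTCH3 rather than NOTCH3 protein; score merges spot fluorescence near 667 nm with spot signal to noise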
# [3] = probe aNOTCH2 binding on compound microarray – biochemical, small-molecule microarray, 635/667 nm fluorescence, primary screen (AID 1121); details: higher = more signal;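 further: score merges feature fluorescence read at 667 nm with its signal to noise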
# [4] = biological target: Carbonic anhydrase 2 (Homo sapiens) (UniProt P00918); experiment: compounds binding carbonic anhydrase 2 – biochemical, small-molecule microarray, Alexa647-labelled CAII, profiling panel (AID 1122); details: CAII-A647 binding fluorescence, higher = more signal
# [5] = COS7 lysate on small-molecule microarray, probe aHis, 635 nm (AID 1123); details: COS7 cell lysate, fluorescence, higher = more signal;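 further: z-score combines 667nm fluorescence intensity with signal-to-noise per printed compound spot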
# [6] = probe aLAP1 signal on lysate-treated microarray – cell lysate, small-molecule microarray, COS7 lysate, primary screen (AID 1124); details: probe aLAP1, fluorescence, higher = more signal;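 further: lysate comes from COS7 cells expressing LAP1 and is applied at 0.3 µg/mL; score merges spot fluorescence near 667 nm with signal-to-noise over triplicate slides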
# Sam68 (KHDRBS1) = experiment: compounds binding KHDRBS1 protein – biochemical, small-molecule microarray, 635 nm fluorescence, primary screen (AID 1125); details: higher = more signal;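 further: score merges 667 nm channel intensity with signal to noise over triplicate slides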
# [7] = system: Chordin-like protein 2 (CHRDL2); experiment: compounds binding chordin-like 2 – biochemical, small-molecule microarray, 635 nm fluorescence, primary screen (AID 1126); details: fluorescence 635 nm, higher = more signal;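 further: printed compound slides probed with Chrdl2 protein at 4 µg/mL for 1 h at 4 C; score merges 667 nm emission intensity with signal to noise over three replicate slides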
# [8] = biological target: Concanavalin-A (Canavalia ensiformis) (UniProt P02866); experiment: compounds binding concanavalin A lectin – biochemical, small-molecule microarray, Alexa647 label, 635 nm, artefact control for SMM control protein annotation, primary screen (AID 1127); details: ConA-A647 binding fluorescence, higher = more signal;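 further: z combines 667 nm emission intensity with signal-to-noise across three replicate slides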
# Sequence of Concanavalin-A (Canavalia ensiformis) (P02866 whole entry, looked up): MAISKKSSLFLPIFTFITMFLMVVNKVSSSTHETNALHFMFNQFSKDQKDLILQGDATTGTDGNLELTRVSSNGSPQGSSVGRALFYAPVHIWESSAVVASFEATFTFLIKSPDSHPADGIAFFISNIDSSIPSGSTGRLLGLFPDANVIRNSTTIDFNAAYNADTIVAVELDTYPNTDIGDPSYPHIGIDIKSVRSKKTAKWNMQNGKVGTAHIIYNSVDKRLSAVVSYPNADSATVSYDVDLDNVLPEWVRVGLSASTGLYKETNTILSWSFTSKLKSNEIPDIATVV
# [9] = compounds binding Alexa647 anti-His antibody – biochemical, small-molecule microarray, 635 nm fluorescence, artefact control for SMM control protein annotation, primary screen (AID 1128); details: higher = more signal;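 further: score merges feature fluorescence with signal-to-noise for each printed compound spot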
# [10] = system: Human papillomavirus type 1a E7 protein (residues 1-88); experiment: HPV1a E7 small-molecule binders, primary screen, biochemical, small-molecule microarray, residues 1-88, 635 nm (AID 1129); details: small-molecule microarray binding, fluorescence 635 nm; higher = more signal
# [11] = biological target: Focal adhesion kinase 1 (Homo sapiens) (UniProt Q05397); experiment: PTK2 protein binding on printed compound slides – biochemical, small-molecule microarray, 635/667 nm fluorescence, BSA, DTT, primary screen (AID 1130); details: 635 nm fluorescence, higher = more signal;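 further: composite of spot emission at 667 nm and signal to noise over triplicate slides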
# Sequence of Focal adhesion kinase 1 (Homo sapiens) (Q05397 whole entry, looked up): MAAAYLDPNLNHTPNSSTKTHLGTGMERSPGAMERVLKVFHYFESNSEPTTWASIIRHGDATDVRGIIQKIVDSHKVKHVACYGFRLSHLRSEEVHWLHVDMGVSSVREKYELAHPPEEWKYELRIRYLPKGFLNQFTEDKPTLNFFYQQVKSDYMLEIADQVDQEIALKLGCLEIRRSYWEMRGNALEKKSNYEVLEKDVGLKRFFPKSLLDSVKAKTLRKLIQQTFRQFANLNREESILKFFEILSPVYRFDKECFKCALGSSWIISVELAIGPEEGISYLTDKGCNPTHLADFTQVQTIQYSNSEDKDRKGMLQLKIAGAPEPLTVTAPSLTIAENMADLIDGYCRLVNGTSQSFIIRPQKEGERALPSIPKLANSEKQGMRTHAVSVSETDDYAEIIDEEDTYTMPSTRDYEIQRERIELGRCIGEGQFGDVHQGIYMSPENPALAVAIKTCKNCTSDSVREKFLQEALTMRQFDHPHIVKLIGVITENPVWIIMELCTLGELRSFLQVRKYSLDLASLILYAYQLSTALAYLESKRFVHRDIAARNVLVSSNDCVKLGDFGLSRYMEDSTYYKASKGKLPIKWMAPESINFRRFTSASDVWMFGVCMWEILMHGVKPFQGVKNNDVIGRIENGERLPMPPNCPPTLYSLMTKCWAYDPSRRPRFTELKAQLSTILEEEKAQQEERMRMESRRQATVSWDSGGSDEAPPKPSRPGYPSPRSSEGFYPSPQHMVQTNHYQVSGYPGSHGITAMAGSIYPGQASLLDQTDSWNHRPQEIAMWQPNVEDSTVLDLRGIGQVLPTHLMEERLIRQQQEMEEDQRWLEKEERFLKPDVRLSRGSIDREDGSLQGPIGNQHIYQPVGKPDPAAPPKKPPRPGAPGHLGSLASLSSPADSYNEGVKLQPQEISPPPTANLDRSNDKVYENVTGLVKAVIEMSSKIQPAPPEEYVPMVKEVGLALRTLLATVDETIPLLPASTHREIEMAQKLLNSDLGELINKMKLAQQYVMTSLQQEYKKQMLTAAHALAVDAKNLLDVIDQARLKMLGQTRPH
# [12] = system: Fibrinogen (Alexa647-labelled); experiment: Alexa647-fibrinogen binding to printed small molecules – biochemical, small-molecule microarray, 635/667 nm fluorescence, artefact control for SMM control-protein annotation, profiling panel (AID 1131); details: fibrinogen-A647 binding fluorescence, higher = more signal;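 further: z-score merges 667 nm fluorescence with per-spot signal-to-noise over triplicate slides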
# [13] = biological target: Follistatin (Homo sapiens) (UniProt P19883); experiment: FST protein binding to printed compounds – biochemical, small-molecule microarray, 635/667 nm fluorescence, primary screen (AID 1132); details: 635 nm fluorescence, higher = more signal
# Sequence of Follistatin (Homo sapiens) (P19883 whole entry, looked up): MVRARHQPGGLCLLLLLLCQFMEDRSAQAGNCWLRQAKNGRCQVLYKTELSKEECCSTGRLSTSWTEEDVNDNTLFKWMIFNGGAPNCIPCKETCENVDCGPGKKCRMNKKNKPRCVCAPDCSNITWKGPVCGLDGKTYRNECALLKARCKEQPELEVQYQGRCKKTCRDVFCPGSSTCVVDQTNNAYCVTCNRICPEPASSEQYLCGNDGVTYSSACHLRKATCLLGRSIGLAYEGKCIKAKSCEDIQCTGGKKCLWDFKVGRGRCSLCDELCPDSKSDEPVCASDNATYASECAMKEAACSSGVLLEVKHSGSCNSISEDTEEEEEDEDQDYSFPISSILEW
# [14] = biological target: Fibroblast growth factor 2 (Homo sapiens) (UniProt P09038); experiment: basic fibroblast growth factor binding to printed compounds – biochemical, small-molecule microarray, 635/667 nm fluorescence, primary screen (AID 1133); details: FGF2, fluorescence 635/667, higher = more signal
# Sequence of Fibroblast growth factor 2 (Homo sapiens) (P09038 whole entry, looked up): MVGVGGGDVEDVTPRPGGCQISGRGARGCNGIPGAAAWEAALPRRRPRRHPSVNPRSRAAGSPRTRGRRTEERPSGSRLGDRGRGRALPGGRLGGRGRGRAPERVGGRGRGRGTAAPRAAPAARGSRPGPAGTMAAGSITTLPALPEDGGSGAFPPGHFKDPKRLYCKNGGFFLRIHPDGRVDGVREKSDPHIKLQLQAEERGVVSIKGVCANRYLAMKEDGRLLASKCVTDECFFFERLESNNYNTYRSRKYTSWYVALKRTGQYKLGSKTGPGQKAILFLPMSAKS
# [15] = JC-1 mitochondrial potential readout, lung cancer cells – cell-based, A549, JC-1 fluorescence, basal, 24 h, 100 nL, profiling panel (AID 1138); details: higher = more signal;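 further: A549 lung adenocarcinoma cells under basal conditions with no added stimulus; test concentration not given here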
# Lefty1 = Lefty1 protein binding to printed compounds – biochemical, small-molecule microarray, 635/667 nm fluorescence, primary screen (AID 1139); details: fluorescence 635/667, higher = more signal
# [16] = system: wheat germ agglutinin (Triticum aestivum), Alexa647-labelled; experiment: Alexa647-WGA lectin binding to printed small molecules – biochemical, small-molecule microarray, 635/667 nm fluorescence, artefact control for SMM control-protein annotation, profiling panel (AID 1140); details: WGA-A647 binding, 635 nm fluorescence, higher = more signal;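 further: score merges 667 nm feature emission with signal to noise over triplicate slides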
# [17] = biological target: Luciferin 4-monooxygenase (Photinus pyralis) (UniProt P08659); experiment: inhibition of purified Photinus pyralis luciferase – biochemical, luminescence, purified enzyme, 2006 set, primary screen (AID 1141); details: purified firefly luciferase, SteadyGlo luminescence, 30 min; higher = more signal, called active from +8 up or from −8 down;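 further: cell-free assay with purified firefly luciferase at 100 ng per well in PBS; test concentration not given here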
# Sequence of Luciferin 4-monooxygenase (Photinus pyralis) (P08659 whole entry, looked up): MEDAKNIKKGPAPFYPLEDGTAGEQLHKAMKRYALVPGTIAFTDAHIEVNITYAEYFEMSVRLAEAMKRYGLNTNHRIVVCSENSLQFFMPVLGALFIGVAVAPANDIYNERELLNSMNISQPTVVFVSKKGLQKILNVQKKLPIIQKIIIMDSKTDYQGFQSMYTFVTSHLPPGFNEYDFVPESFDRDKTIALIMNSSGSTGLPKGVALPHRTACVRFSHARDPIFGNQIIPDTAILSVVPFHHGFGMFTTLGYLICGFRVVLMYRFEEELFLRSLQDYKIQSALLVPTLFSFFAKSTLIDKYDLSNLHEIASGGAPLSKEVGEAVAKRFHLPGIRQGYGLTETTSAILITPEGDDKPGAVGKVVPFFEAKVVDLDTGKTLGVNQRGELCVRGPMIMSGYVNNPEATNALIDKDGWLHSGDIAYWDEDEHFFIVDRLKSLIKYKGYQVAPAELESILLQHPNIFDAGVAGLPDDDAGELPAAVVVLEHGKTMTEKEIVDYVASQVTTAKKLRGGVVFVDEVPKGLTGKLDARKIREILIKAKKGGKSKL
SMILES,composite z-score (Albumin (Bos taurus)),composite Z-score [1],composite z-score [2],composite z-score [3],composite z-score [4],composite z-score [5],composite z-score [6],composite z-score (Sam68 (KHDRBS1)),composite z-score [7],composite z-score [8],composite z-score [9],composite z-score [10],composite z-score [11],composite z-score [12],composite z-score [13],composite z-score [14],z-score [15],composite z-score (Lefty1),composite z-score [16],z-score [17]
CO[C@H]1O[C@H](CO)[C@@H](OC(=O)c2ccc(Br)cc2)[C@@H]2OC(=O)[C@@H](Cc3ccc4ccccc4c3)C/C=C/C[C@H](Cc3ccc4ccccc4c3)C(=O)O[C@@H]12,0.934,0.589 (inactive),0.109,0.0043,0.63,1.93,0.547,1.24,-0.517,0.275,1.4,1.2,0.337,-0.216,0.395,-0.311,1.59,-0.345,0.691,-1.28 (inactive)
COCCOC(=O)N1C(=O)[C@@]2(c3cc(C#Cc4ccc(OC)cc4)ccc31)[C@H](C(=O)N1CCN(c3ncccn3)CC1)[C@H]1C(=O)O[C@H](c3ccccc3)[C@H](c3ccccc3)N1[C@@H]2c1ccccc1OCCO,-0.108,0.131 (inactive),-0.122,-0.114,0.331,1.3,0.107,0.717,-0.0849,0.819,2.03,1.14,0.364,-0.118,0.579,0.238,-0.94,0.305,0.701,0.223 (inactive)
CCCCN1CC=CC23O[C@@H]4C=CCOC(=O)[C@@H]4[C@H]2C(=O)N(C(C)CO)[C@@H]3C1=O (stereo not given in full),-1.04,-0.527 (inactive),-0.154,-0.118,0.904,-0.819,-0.0435,-1.6,-1.98,-1.33,-0.461,-1.01,-0.243,-1.32,-1.55,-0.588,-0.414,-1.56,-1.02,-0.313 (inactive)
C[C@]1(C(=O)O)c2ccccc2C(=O)N(Cc2ccccc2)[C@H]1c1ccc(CO)cc1,-0.408,0.174 (inactive),-0.236,-0.0859,0.756,0.096,-0.581,-1.45,-1.48,-1.34,-1.17,-2.07,0.343,-2.48,-0.828,-1.33,0.686,-2.05,-1.37,-0.84 (inactive)
CN(C)C(=O)[C@@]1(Cc2ccccc2N=[N+]=[N-])COC(c2ccc(OCCCO)cc2)=N1,0.623,1.69 (inactive),0.12,-0.268,0.71,1.89,0.0648,0.905,0.118,1.12,0.869,1.22,0.947,1,1.32,1.76,1.76,-0.349,0.51,-3.71 (inactive)
